Data from the supplement of paper PMC8728848.
Many of the other results were omitted from the sample, so the strongest signals are more common in it than they were.

Tests used:
Test in all cases: glycan array binding signal (z-score within array); higher = stronger binding
Conditions in all cases: glycan notation: IUPAC condensed, linker removed
[1] = target: Fuc(a1-2)Gal(b1-3)GalNAc(b1-3)Gal
Outline: (§1)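 The binding signal is a Z-score computed within each array. Data were drawn from 3228 arrays in the Consortium for Functional Glycomics database, restricted to those with a known protein sequence. Scores were averaged over arrays of the same protein sequence at different concentrations or buffers, and over linkers, and negative values can be taken as non-binding.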

[2] = target: Fuc(a1-2)Gal(b1-3)GalNAc(b1-4)[Neu5Ac(a2-3)]Gal(b1-4)Glc
Outline: as §1

Fuc(a1-2)Gal(b1-3)GlcNAc = target: Fuc(a1-2)Gal(b1-3)GlcNAc
Outline: as §1

Fuc(a1-2)Gal(b1-4)Glc = target: Fuc(a1-2)Gal(b1-4)Glc
Outline: as §1

[3] = target: Fuc(a1-2)[Gal(a1-3)]Gal(b1-4)GlcNAc
Outline: as §1

[4] = target: Fuc(a1-2)[GalNAc(a1-3)]Gal(b1-4)Glc
Outline: as §1

[5] = target: Fuc(a1-2)[GalNAc(a1-3)]Gal(b1-4)GlcNAc(b1-3)Gal(b1-4)GlcNAc(b1-3)Gal(b1-4)GlcNAc
Outline: as §1

Fuc(a1-3)GlcNAc = target: Fuc(a1-3)GlcNAc
Outline: as §1

[6] = target: Fuc(a1-3)[Gal(b1-4)]GlcNAc(b1-3)GalNAc
Outline: as §1

Gal(a1-3)Gal(b1-3)Glc = target: Gal(a1-3)Gal(b1-3)Glc
Outline: as §1

[7] = target: Gal(a1-3)Gal(b1-3)GlcNAc(b1-2)Man(a1-3)[Gal(a1-3)Gal(b1-3)GlcNAc(b1-2)Man(a1-6)]Man(b1-4)GlcNAc(b1-4)GlcNAc
Outline: as §1

[8] = target: Gal(a1-3)Gal(b1-3)GlcNAc(b1-6)GalNAc
Outline: as §1

Gal(a1-4)Gal(b1-4)Glc = target: Gal(a1-4)Gal(b1-4)Glc
Outline: as §1

Gal(b1-3)Gal(b1-4)GlcNAc = target: Gal(b1-3)Gal(b1-4)GlcNAc
Outline: as §1

[9] = target: Gal(b1-3)GalNAc(b1-4)[Neu5Ac(a2-3)]Gal(b1-4)Glc
Outline: as §1

[10] = target: Gal(b1-3)GlcNAc(a1-6)Gal(b1-4)GlcNAc
Outline: as §1

Gal(b1-3)GlcNAc(b1-2)Man = target: Gal(b1-3)GlcNAc(b1-2)Man
Outline: as §1

[11] = target: Gal(b1-3)GlcNAc(b1-3)Gal(b1-4)GlcNAc(b1-6)[Gal(b1-3)GlcNAc(b1-3)]Gal(b1-4)Glc
Outline: as §1

[12] = target: Gal(b1-3)[Fuc(a1-4)]GlcNAc(b1-3)Gal(b1-3)[Fuc(a1-4)]GlcNAc
Outline: as §1

[13] = target: Gal(b1-4)GlcNAc(b1-2)Man(a1-3)[Gal(b1-4)GlcNAc(b1-2)Man(a1-6)][Gal(b1-4)GlcNAc(b1-4)]Man(b1-4)GlcNAc(b1-4)[Fuc(a1-6)]GlcNAc
Outline: as §1

[14] = target: Gal(b1-4)GlcNAc(b1-2)Man(a1-3)[Man(a1-6)]Man(b1-4)GlcNAc(b1-4)GlcNAc
Outline: as §1

[15] = target: Gal(b1-4)GlcNAc(b1-2)Man(a1-6)[GlcNAc(b1-2)Man(a1-3)]Man(b1-4)GlcNAc(b1-4)GlcNAc
Outline: as §1

[16] = target: Gal(b1-4)GlcNAc(b1-2)[Gal(b1-4)GlcNAc(b1-6)]Man(a1-6)[GlcNAc(b1-4)][Gal(b1-4)GlcNAc(b1-2)Man(a1-3)]Man(b1-4)GlcNAc(b1-4)GlcNAc
Outline: as §1

[17] = target: Gal(b1-4)GlcNAc(b1-3)[Gal(b1-4)GlcNAc(b1-6)]GalNAc
Outline: as §1

Gal3S(b1-4)Glc = target: Gal3S(b1-4)Glc
Outline: as §1

Gal3S6S(b1-4)GlcNAc = target: Gal3S6S(b1-4)GlcNAc
Outline: as §1

Gal3S6S(b1-4)GlcNAc6S = target: Gal3S6S(b1-4)GlcNAc6S
Outline: as §1

Glc(a1-6)Glc(a1-6)Glc = target: Glc(a1-6)Glc(a1-6)Glc
Outline: as §1

Glc(b1-6)Glc = target: Glc(b1-6)Glc
Outline: as §1

[18] = target: GlcNAc(a1-4)Gal(b1-3)GlcNAc
Outline: as §1

[19] = target: GlcNAc(a1-4)Gal(b1-4)GlcNAc(b1-3)Gal(b1-4)GlcNAc
Outline: as §1

[20] = target: GlcNAc(b1-3)Gal(b1-4)GlcNAc(b1-6)[GlcNAc(b1-3)]Gal(b1-4)GlcNAc
Outline: as §1

[21] = target: GlcNAc(b1-3)[GlcNAc(b1-6)]GalNAc
Outline: as §1

[22] = target: GlcNAc(b1-4)GlcNAc(b1-4)GlcNAc(b1-4)GlcNAc(b1-4)GlcNAc
Outline: as §1

[23] = target: Man(a1-2)Man(a1-2)Man(a1-3)Man
Outline: as §1

MurNAc(b1-4)GlcNAc = target: MurNAc(b1-4)GlcNAc
Outline: as §1

[24] = target: Neu5Ac(a2-3)Gal(b1-3)GalNAc(b1-4)[Neu5Ac(a2-8)Neu5Ac(a2-3)]Gal(b1-4)Glc
Outline: as §1

[25] = target: Neu5Ac(a2-3)Gal(b1-4)GlcNAc(b1-3)Gal(b1-4)GlcNAc(b1-3)[Neu5Ac(a2-3)Gal(b1-4)GlcNAc(b1-3)Gal(b1-4)GlcNAc(b1-6)]GalNAc
Outline: as §1

[26] = target: Neu5Ac(a2-3)Gal(b1-4)GlcNAc(b1-3)[Neu5Ac(a2-3)Gal(b1-4)GlcNAc(b1-6)]GalNAc
Outline: as §1

[27] = target: Neu5Ac(a2-3)Gal6S(b1-4)[Fuc(a1-3)]GlcNAc
Outline: as §1

[28] = target: Neu5Ac(a2-6)Gal(b1-4)GlcNAc(b1-2)Man(a1-3)[Neu5Ac(a2-3)Gal(b1-4)GlcNAc(b1-2)Man(a1-6)]Man(b1-4)GlcNAc(b1-4)GlcNAc
Outline: as §1

[29] = target: Neu5Ac(a2-6)Gal(b1-4)GlcNAc(b1-2)Man(a1-3)[Neu5Ac(a2-6)Gal(b1-4)GlcNAc(b1-2)Man(a1-6)]Man(b1-4)GlcNAc(b1-4)GlcNAc
Outline: as §1

[30] = target: Neu5Ac(a2-6)Gal(b1-4)GlcNAc(b1-3)Gal(b1-4)GlcNAc(b1-3)GalNAc
Outline: as §1

[31] = target: Neu5Ac(a2-6)Gal(b1-4)GlcNAc(b1-3)GalNAc
Outline: as §1

[32] = target: Neu5Ac(a2-8)Neu5Ac(a2-3)Gal(b1-3)GalNAc(b1-4)[Neu5Ac(a2-3)]Gal(b1-4)Glc
Outline: as §1

[33] = target: Neu5Ac(a2-8)Neu5Ac(a2-3)[Gal(b1-3)GalNAc(b1-4)]Gal(b1-4)Glc
Outline: as §1

[34] = target: Neu5Ac(a2-8)Neu5Ac(a2-8)Neu5Ac(a2-3)[Gal(b1-3)GalNAc(b1-4)]Gal(b1-4)Glc
Outline: as §1

[35] = target: Neu5Ac(a2-8)Neu5Gc(a2-3)Gal(b1-4)GlcNAc
Outline: as §1

Neu5Gc(a2-3)Gal(b1-4)Glc = target: Neu5Gc(a2-3)Gal(b1-4)Glc
Outline: as §1

[36] = target: Neu5Gc(a2-3)Gal(b1-4)[Fuc(a1-4)]GlcNAc
Outline: as §1

B1: OVGAL11 (Ovis aries), AAF64320 (protein)
chain: MDSLPNPYLQSVSLTVCYMVKIKANLLSAFGKNPELQVDFGTGTGQGGNIPFRFWYCDGMVVMNTFTDGSWQKEEKVLTDAFVPGQPFELQFLVLEKEYQVFVKNKPICQFAHRLPLQSVKMLDVRGDIVLTSVDTL
- glycan array binding signal (z-score) [1]: 1.72
- glycan array binding signal (z-score) [2]: 6.31
- glycan array binding signal (z-score) (Fuc(a1-2)Gal(b1-3)GlcNAc): -0.096
- glycan array binding signal (z-score) (Fuc(a1-2)Gal(b1-4)Glc): -0.057
- glycan array binding signal (z-score) [3]: 0.2
- glycan array binding signal (z-score) [4]: 0.204
- glycan array binding signal (z-score) [5]: -0.076
- glycan array binding signal (z-score) (Fuc(a1-3)GlcNAc): 4.51
- glycan array binding signal (z-score) [6]: -0.106
- glycan array binding signal (z-score) (Gal(a1-3)Gal(b1-3)Glc): -0.398
- glycan array binding signal (z-score) [7]: -0.081
- glycan array binding signal (z-score) [8]: -0.082
- glycan array binding signal (z-score) (Gal(a1-4)Gal(b1-4)Glc): -0.104
- glycan array binding signal (z-score) (Gal(b1-3)Gal(b1-4)GlcNAc): -0.063
- glycan array binding signal (z-score) [9]: 1.62
- glycan array binding signal (z-score) [10]: -0.11
- glycan array binding signal (z-score) (Gal(b1-3)GlcNAc(b1-2)Man): -0.023
- glycan array binding signal (z-score) [11]: -0.113
- glycan array binding signal (z-score) [12]: -0.101
- glycan array binding signal (z-score) [13]: -0.011
- glycan array binding signal (z-score) [14]: -0.086
- glycan array binding signal (z-score) [15]: -0.094
- glycan array binding signal (z-score) [16]: -0.095
- glycan array binding signal (z-score) [17]: 0.686
- glycan array binding signal (z-score) (Gal3S(b1-4)Glc): 0.199
- glycan array binding signal (z-score) (Gal3S6S(b1-4)GlcNAc): -0.175
- glycan array binding signal (z-score) (Gal3S6S(b1-4)GlcNAc6S): 0.724
- glycan array binding signal (z-score) (Glc(a1-6)Glc(a1-6)Glc): -0.089
- glycan array binding signal (z-score) (Glc(b1-6)Glc): 0.568
- glycan array binding signal (z-score) [18]: -0.114
- glycan array binding signal (z-score) [19]: -0.089
- glycan array binding signal (z-score) [20]: -0.102
- glycan array binding signal (z-score) [21]: -0.084
- glycan array binding signal (z-score) [22]: -0.316
- glycan array binding signal (z-score) [23]: 4.38
- glycan array binding signal (z-score) (MurNAc(b1-4)GlcNAc): -0.098
- glycan array binding signal (z-score) [24]: -0.069
- glycan array binding signal (z-score) [25]: -0.068
- glycan array binding signal (z-score) [26]: -0.097
- glycan array binding signal (z-score) [27]: -0.219
- glycan array binding signal (z-score) [28]: -0.08
- glycan array binding signal (z-score) [29]: -0.138
- glycan array binding signal (z-score) [30]: -0.065
- glycan array binding signal (z-score) [31]: -0.082
- glycan array binding signal (z-score) [32]: 1.75
- glycan array binding signal (z-score) [33]: 13.5
- glycan array binding signal (z-score) [34]: -0.044
- glycan array binding signal (z-score) [35]: 0.807
- glycan array binding signal (z-score) (Neu5Gc(a2-3)Gal(b1-4)Glc): -0.214
- glycan array binding signal (z-score) [36]: 0.714
